This passage reports binding signal results from article PMC7862700, “An all-to-all approach to the identification of sequence-specific readers for epigenetic DNA modifications on cytosine”.

Assay in all cases: DAPPL (digital affinity profiling via proximity ligation, sequencing); 10 mM Tris-HCl pH 7.5, 50 mM NaCl, 1 mM DTT, 4% glycerol, room temperature, 30 min; GST-TFs on glutathione beads, 16-mer random dsDNA library, 0.1% formaldehyde crosslink after washing; high values mean tight binding
In one assay the target is T1, FEV (Homo sapiens, UniProt Q99581 1-238).
T1 sequence: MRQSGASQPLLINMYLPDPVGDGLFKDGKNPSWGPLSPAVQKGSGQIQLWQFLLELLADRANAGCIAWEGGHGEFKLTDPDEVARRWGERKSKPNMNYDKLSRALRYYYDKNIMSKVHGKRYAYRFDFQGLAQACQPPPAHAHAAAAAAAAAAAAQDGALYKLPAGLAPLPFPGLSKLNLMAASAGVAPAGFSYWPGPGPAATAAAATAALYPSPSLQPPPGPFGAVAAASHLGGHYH
The note with it: protein: recombinant; tags: N-terminal GST; dsDNA, one strand shown. The essentials: (§1)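 Pools were built from human transcription factors expressed in yeast as GST fusions, captured on glutathione beads and DNA-barcoded, along with a tag-only sample. Incubation with 200 nmole of a 16-mer random double-stranded DNA library lasted 30 min at room temperature in Tris/NaCl/DTT/glycerol buffer, and was followed by washing, 0.1% formaldehyde crosslinking, proximity ligation, PCR amplification and Illumina NextSeq500 sequencing. Binding signal is the quotient of each hexamer's read frequency for a factor and its frequency for the tag-only sample.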

The next assay concerns the target ETV5 (Homo sapiens, UniProt P41161 1-510). The conditions noted are these: protein: recombinant; tags: N-terminal GST; dsDNA, one strand shown. The essentials:
as §1

The target of a further assay is HSF1 (Homo sapiens, UniProt Q00613 1-529). The note with it: protein: recombinant; tags: N-terminal GST; chain copies: 3; dsDNA, one strand shown. The essentials:
as §1

A further assay has as its target T2, SPIC (Homo sapiens, UniProt Q8N5J4 1-248).
T2 sequence: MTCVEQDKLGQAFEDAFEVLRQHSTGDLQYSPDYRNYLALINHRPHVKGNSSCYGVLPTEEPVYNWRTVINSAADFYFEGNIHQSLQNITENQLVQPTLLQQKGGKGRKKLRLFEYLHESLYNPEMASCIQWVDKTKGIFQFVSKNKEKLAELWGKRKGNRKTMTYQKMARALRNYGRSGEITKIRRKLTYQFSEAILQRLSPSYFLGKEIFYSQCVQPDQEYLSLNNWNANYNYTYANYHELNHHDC
The note with it: protein: recombinant; tags: N-terminal GST; dsDNA, one strand shown. Put shortly: as §1

In another assay the target is ELF4 (Homo sapiens, UniProt Q99607 1-663). The conditions noted are these: protein: recombinant; tags: N-terminal GST; dsDNA, one strand shown. The essentials:
as §1

Another assay addresses T3, ELK4 (Homo sapiens, UniProt P28324-2 1-405).
T3 sequence: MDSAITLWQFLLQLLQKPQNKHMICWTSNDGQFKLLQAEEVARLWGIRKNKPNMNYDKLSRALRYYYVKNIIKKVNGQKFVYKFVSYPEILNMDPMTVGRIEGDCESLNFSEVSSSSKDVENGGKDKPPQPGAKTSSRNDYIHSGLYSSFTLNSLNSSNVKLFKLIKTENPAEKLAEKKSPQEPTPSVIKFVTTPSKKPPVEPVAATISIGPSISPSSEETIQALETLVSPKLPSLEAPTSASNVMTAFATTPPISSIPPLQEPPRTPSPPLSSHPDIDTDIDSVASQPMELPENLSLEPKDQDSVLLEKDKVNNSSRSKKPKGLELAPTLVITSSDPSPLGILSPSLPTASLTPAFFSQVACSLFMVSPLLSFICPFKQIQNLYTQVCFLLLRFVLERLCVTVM
The note with it: protein: recombinant; tags: N-terminal GST; dsDNA, one strand shown. Put shortly:
as §1

For a further assay, the target named is T4, ETV2 (Homo sapiens, UniProt O00321 1-342).
T4 sequence: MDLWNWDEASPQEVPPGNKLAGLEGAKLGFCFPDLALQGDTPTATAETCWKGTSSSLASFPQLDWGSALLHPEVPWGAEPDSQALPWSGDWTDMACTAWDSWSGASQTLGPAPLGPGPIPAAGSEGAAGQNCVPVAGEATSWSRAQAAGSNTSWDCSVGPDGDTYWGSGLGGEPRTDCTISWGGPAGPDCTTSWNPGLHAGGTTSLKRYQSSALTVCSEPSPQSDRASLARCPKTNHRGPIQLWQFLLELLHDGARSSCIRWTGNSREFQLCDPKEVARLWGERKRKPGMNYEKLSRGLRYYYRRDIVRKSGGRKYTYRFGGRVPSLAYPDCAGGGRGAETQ
The conditions noted are these: protein: recombinant; tags: N-terminal GST; dsDNA, one strand shown. The essentials: as §1

The target of the next assay is T5, ELF3 (Homo sapiens, UniProt P78545 1-371).
T5 sequence: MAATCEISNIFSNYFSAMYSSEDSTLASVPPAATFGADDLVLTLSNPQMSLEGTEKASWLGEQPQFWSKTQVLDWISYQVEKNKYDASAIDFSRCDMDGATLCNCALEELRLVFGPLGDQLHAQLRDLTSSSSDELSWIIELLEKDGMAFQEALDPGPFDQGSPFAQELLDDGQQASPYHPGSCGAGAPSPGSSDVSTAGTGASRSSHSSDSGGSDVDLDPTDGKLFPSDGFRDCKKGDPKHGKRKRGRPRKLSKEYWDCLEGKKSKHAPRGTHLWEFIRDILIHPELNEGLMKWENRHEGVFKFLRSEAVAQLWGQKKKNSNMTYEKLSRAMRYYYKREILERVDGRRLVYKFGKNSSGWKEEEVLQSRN
The conditions noted are these: protein: recombinant; tags: N-terminal GST; dsDNA, one strand shown. The essentials:
as §1

For a further assay, the target named is CRX (Homo sapiens, UniProt O43186 1-299). The conditions noted are these: protein: recombinant; tags: N-terminal GST; dsDNA, one strand shown. Put shortly: as §1
Chain of CRX (O43186 whole entry): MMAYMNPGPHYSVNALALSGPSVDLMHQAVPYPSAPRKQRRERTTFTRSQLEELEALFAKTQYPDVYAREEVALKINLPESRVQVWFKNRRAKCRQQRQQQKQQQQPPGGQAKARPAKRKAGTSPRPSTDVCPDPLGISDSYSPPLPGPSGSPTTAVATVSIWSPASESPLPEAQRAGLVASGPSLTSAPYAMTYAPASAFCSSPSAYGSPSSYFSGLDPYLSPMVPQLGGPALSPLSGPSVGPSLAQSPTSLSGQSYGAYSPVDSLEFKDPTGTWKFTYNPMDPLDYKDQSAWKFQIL
The target of the next assay is ETV1 (Homo sapiens, UniProt P50549 1-477). The note with it: protein: recombinant; tags: N-terminal GST; dsDNA, one strand shown. The essentials: as §1
Chain of ETV1 (P50549 whole entry): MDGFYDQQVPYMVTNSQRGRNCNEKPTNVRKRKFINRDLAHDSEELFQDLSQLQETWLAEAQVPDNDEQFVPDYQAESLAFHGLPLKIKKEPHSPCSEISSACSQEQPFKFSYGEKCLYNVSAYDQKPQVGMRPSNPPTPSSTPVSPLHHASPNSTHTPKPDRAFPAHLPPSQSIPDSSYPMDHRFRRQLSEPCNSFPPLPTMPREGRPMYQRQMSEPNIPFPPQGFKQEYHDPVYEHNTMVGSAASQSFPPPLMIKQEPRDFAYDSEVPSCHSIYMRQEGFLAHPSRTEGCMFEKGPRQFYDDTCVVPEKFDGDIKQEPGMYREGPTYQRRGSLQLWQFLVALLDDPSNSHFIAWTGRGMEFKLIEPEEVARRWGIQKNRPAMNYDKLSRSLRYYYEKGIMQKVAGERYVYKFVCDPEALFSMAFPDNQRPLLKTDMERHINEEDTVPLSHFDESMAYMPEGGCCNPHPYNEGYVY
The target of a further assay is T6, ERF (Homo sapiens, UniProt P50548 1-548).
T6 sequence: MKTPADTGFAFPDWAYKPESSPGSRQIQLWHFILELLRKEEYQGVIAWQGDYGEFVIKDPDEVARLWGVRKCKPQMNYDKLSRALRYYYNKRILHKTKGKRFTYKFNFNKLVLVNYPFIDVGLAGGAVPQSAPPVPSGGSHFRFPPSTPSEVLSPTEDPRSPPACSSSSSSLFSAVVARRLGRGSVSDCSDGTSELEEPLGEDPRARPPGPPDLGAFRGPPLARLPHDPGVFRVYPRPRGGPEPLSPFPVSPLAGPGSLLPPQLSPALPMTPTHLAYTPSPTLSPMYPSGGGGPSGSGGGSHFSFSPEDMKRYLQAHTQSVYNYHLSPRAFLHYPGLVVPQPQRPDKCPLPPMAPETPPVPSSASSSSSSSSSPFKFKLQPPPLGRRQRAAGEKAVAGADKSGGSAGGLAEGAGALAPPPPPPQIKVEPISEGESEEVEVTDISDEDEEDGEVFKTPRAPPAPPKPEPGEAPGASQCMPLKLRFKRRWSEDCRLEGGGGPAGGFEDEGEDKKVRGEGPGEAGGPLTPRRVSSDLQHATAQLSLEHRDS
The conditions noted are these: protein: recombinant; tags: N-terminal GST; dsDNA, one strand shown. Put shortly: as §1

The next assay deals with T7, ETV3L (Homo sapiens, UniProt Q6ZN32 1-361).
T7 sequence: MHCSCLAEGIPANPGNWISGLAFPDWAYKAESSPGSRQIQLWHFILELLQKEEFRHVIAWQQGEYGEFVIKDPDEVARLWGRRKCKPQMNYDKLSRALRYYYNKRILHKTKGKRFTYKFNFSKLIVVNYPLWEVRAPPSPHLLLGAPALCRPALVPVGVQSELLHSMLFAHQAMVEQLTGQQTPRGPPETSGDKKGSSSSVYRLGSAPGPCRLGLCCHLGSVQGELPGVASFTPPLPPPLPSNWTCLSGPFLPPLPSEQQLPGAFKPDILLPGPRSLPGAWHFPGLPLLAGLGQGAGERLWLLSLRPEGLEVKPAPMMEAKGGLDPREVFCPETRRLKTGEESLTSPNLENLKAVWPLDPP
The conditions noted are these: protein: recombinant; tags: N-terminal GST; dsDNA, one strand shown. The essentials: as §1

The target of the next assay is T8, ETS2 (Homo sapiens, UniProt P15036 1-469).
T8 sequence: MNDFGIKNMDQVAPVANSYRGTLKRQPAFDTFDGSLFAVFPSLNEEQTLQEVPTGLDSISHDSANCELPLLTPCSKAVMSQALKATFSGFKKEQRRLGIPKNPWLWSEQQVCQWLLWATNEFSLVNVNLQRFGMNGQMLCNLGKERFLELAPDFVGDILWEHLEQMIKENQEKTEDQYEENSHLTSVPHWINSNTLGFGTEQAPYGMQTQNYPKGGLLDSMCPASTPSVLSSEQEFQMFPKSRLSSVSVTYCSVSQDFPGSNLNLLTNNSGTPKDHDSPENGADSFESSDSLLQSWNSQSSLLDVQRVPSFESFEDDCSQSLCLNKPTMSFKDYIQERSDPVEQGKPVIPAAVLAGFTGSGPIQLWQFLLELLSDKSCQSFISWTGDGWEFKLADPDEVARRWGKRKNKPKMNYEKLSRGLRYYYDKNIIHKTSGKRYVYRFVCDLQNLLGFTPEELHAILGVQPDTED
The note with it: protein: recombinant; tags: N-terminal GST; dsDNA, one strand shown. The essentials:
as §1

For another assay, the target named is T9, SPDEF (Homo sapiens, UniProt O95238 1-335).
T9 sequence: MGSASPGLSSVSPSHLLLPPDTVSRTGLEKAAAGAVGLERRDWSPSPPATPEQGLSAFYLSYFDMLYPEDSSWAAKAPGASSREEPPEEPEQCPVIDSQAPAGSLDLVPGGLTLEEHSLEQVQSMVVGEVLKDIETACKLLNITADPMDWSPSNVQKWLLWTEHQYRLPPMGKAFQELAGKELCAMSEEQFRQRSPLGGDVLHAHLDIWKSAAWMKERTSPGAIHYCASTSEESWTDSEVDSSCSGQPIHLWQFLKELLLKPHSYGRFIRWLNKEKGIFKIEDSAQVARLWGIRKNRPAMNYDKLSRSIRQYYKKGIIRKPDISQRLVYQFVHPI
The conditions noted are these: protein: recombinant; tags: N-terminal GST; dsDNA, one strand shown. The essentials:
as §1

The next assay deals with T10, ETV7 (Homo sapiens, UniProt Q9Y603 1-341).
T10 sequence: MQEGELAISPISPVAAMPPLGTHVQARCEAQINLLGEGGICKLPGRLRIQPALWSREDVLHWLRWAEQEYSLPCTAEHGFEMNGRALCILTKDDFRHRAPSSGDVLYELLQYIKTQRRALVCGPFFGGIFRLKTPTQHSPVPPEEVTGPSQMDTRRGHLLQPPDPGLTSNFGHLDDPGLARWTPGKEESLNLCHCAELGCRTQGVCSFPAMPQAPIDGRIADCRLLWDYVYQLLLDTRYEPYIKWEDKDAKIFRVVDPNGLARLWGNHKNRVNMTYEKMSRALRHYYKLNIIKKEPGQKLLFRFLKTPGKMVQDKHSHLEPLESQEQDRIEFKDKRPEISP
The note with it: protein: recombinant; tags: N-terminal GST; dsDNA, one strand shown. The essentials:
as §1

For another assay, the target named is T11, ELF5 (Homo sapiens, UniProt Q9UKW6-2 1-255).
T11 sequence: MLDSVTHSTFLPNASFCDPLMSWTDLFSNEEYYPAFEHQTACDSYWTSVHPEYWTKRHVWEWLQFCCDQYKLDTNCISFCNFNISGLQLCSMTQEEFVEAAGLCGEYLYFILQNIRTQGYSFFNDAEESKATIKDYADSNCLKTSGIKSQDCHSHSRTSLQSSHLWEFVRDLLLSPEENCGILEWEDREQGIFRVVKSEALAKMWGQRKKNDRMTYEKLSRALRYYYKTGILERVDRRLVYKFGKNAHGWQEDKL
The conditions noted are these: protein: recombinant; tags: N-terminal GST; dsDNA, one strand shown. The essentials:
as §1

A further assay concerns the target T12, ETV3 (Homo sapiens, UniProt P41162-2 1-143).
T12 sequence: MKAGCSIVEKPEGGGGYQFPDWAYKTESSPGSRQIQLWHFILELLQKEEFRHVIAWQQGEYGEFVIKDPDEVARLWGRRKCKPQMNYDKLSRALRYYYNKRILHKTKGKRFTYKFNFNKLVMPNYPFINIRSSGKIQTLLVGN
The note with it: protein: recombinant; tags: N-terminal GST; dsDNA, one strand shown. Put shortly:
as §1

The next assay concerns the target ETV6 (Homo sapiens, UniProt P41212 1-452). The conditions noted are these: protein: recombinant; tags: N-terminal GST; dsDNA, one strand shown. Put shortly: as §1

Chain of ELF4 (Q99607 whole entry): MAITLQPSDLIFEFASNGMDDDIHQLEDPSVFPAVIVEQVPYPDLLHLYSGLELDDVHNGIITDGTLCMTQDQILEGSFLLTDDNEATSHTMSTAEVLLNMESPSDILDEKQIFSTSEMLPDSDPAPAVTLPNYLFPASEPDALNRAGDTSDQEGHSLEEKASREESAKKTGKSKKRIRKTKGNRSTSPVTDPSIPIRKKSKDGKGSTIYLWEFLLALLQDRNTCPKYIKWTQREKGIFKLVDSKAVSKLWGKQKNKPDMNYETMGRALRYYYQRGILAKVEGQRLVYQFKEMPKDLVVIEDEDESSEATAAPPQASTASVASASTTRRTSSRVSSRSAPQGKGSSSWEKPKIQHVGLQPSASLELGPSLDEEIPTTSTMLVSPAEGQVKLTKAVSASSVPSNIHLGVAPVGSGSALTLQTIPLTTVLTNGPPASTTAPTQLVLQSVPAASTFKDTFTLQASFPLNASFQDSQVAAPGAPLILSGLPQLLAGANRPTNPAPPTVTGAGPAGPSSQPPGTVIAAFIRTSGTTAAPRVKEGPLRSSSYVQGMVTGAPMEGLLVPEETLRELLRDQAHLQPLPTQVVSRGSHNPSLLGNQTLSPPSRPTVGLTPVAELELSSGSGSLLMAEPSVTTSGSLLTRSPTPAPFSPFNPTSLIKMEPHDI
Chain of ETV6 (P41212 whole entry): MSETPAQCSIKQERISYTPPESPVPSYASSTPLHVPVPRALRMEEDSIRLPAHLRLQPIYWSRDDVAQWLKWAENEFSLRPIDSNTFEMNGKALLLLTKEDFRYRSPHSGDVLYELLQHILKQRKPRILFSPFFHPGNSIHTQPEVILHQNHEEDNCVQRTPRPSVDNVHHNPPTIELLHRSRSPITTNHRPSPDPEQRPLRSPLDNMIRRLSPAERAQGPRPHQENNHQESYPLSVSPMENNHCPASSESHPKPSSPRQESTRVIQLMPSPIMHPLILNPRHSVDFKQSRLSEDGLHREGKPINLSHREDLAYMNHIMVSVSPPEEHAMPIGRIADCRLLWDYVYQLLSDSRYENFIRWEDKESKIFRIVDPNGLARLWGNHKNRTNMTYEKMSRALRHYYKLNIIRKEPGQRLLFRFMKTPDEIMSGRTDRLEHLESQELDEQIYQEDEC
Chain of HSF1 (Q00613 whole entry): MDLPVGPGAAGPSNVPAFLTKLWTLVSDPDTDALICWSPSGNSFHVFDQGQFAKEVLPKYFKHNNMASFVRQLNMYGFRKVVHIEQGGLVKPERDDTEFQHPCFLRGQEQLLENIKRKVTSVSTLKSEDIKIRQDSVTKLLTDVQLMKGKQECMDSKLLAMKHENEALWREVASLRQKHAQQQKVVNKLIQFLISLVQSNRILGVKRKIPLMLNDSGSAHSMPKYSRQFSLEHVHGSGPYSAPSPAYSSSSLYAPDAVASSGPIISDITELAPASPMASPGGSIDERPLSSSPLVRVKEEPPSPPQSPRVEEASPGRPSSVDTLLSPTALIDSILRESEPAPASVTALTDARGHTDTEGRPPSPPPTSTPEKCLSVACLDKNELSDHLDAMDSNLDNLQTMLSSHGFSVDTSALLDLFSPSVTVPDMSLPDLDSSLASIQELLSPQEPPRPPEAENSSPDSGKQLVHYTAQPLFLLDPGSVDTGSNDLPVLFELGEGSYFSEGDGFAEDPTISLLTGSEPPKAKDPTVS
Chain of ETV5 (P41161 whole entry): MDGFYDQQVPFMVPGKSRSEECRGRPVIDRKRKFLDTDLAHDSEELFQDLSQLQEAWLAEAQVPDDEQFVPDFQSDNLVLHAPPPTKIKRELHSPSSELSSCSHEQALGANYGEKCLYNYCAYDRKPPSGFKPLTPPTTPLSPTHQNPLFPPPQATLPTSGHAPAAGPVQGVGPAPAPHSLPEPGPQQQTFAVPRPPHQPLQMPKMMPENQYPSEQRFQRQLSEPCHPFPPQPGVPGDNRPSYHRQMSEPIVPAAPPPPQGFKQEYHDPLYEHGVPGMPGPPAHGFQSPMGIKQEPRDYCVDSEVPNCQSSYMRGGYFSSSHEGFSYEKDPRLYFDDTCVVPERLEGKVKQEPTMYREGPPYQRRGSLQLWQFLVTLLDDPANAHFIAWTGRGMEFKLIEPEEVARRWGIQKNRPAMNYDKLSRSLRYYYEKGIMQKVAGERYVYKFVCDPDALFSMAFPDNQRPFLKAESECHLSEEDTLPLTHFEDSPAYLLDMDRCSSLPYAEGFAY

Turning to ACCTTT, the binding signal in the assay with FEV was 1.45 fold enrichment (6-mer frequency, TF over GST control); in the assay with ETV5 it was 1.36 fold enrichment (6-mer frequency, TF over GST control); in the assay with HSF1, 1.36 fold enrichment (6-mer frequency, TF over GST control); with SPIC, 1.58 fold enrichment (6-mer frequency, TF over GST control); with ELF4, 1.42 fold enrichment (6-mer frequency, TF over GST control); with ELK4, 1.49 fold enrichment (6-mer frequency, TF over GST control). Besides, the binding signal is 1.31 fold enrichment (6-mer frequency, TF over GST control) with ETV2; 1.32 fold enrichment (6-mer frequency, TF over GST control) with ELF3; 1.3 fold enrichment (6-mer frequency, TF over GST control) with CRX; 1.43 fold enrichment (6-mer frequency, TF over GST control) in the assay with ETV1; 1.52 fold enrichment (6-mer frequency, TF over GST control) in the assay with ERF; 1.41 fold enrichment (6-mer frequency, TF over GST control) in the assay with ETV3L. Also, the binding signal is 1.48 fold enrichment (6-mer frequency, TF over GST control) in the assay with ETS2; 1.34 fold enrichment (6-mer frequency, TF over GST control) with SPDEF; 1.36 fold enrichment (6-mer frequency, TF over GST control) with ETV7; 1.45 fold enrichment (6-mer frequency, TF over GST control) in the assay with ELF5; 1.42 fold enrichment (6-mer frequency, TF over GST control) with ETV3; 1.48 fold enrichment (6-mer frequency, TF over GST control) with ETV6.
